Sm TGR block: qHTS Assay for the Inhibitors of Schistosoma Mansoni Peroxiredoxins; 360,000 tested, 3% active; Potency, µM (doses to about 114 µM), for the others: at the top dose activity change, negative = inhibition, usual class: inhibitors; Schistosoma mansoni thioredoxin glutathione reductase (TGR), Q962Y6; purified TGR, DTNB reduction, TNB absorbance 405 nm; note: potency is the fitted concentration of half-maximal effect; nearly all actives have a fitted effect of over 60% in size
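TGR 20 nM + NADPH 100 uM (dispensed conc.), cpd preinc 15 min RT; start with NADPH (500 uM addition) then DTNB (15 mM addition). Kinetic TNB absorbance, 405 nm filter. Four-parameter Hill fit across titration.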
HCV inh: qHTS Assay for Inhibitors of Hepatitis C Virus (HCV) | Huh7.5.1 HCVcc-Cre infection, luciferase reporter, 44 h | 340,000 tested, 3.4% active | AID 651820, 2012 | Potency, µM (series often up to 41.8 µM), inactives show at the top dose activity change, negative = inhibition, actives largely listed as inhibitors; note: potency is the fitted concentration of half-maximal effect
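Cells (1,000/well) were plated 4 h before compound, then infected with HCVcc-Cre virus (~0.5 moi). After 44 h further culture, infection was read as luciferase luminescence following a 15 min substrate incubation at room temperature.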
HCMV inh: qHTS Assay for inhibitors of the human cytomegalovirus (HCMV); 410,000 tested, 4.5% active; HFF cells, HCMV-luciferase reporter, 72 h; active compounds read low; activity change, negative = inhibition, % at 57.5 µM; in the data active = activity change below about -60%; inconclusive = no clear call, values can overlap the other calls; inactive = above about -39%
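Screen run at 2 compound doses on HFFs infected with reporter HCMV, MOI 1 PFU/cell. Luciferase activity from cell lysates at 72 h post infection gave inhibition relative to buffer-only and Salinomycin wells.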
Vaccinia Venus: qHTS for Stage-Specific Inhibitors of Vaccinia Orthopoxvirus: Venus Reporter Primary qHTS. Vaccinia virus Venus reporter expression, fluorescence. Potency, µM (series often up to 36.5 µM), for inactives: at the highest dose activity change, negative = inhibition, hits mostly inhibitors. 330,000 tested, 0.46% active. AID 720580, 2013; calls by dose curve; tested in A549 cells; note: potency is the fitted concentration of half-maximal effect; nearly all actives have a fitted effect of over 30% in size
FMDV antiviral: High Throughput Screening for Foot and Mouth Disease Virus Antivirals. FMDV antiviral cell-based qHTS. Potency, µM (doses to about 57.9 µM), inactives show at the top dose activity change, negative = inhibition, hits mostly inhibitors. 410,000 tested, 1.2% active. AID 1159524, 2015; calls by dose curve; tested in HEK293T cells; note: read-out not given here; potency is the fitted concentration of half-maximal effect; nearly all actives have a fitted effect of over 45% in size
Vaccinia mCherry: qHTS for Stage-Specific Inhibitors of Vaccinia Orthopoxvirus: mCherry Reporter Primary qHTS. Vaccinia virus mCherry reporter infection, fluorescence. Potency, µM (series often up to 36.5 µM), inactives show at the highest dose activity change, negative = inhibition, most hits filed as inhibitors. 310,000 tested, 0.63% active. AID 720579, 2013; calls by dose curve; tested in A549 cells; note: potency is the fitted concentration of half-maximal effect; nearly all actives have a fitted effect of over 35% in size
The depositor's hits bear a star; i = inactive; ? = inconclusive; · = no result shown; ! = repeats disagree; [ ] = another dose, or the depositor's remark. Sampled rows, rich in hits. Any-hit rate of the full collection: about 9.3%. Unless noted, calls come from the whole dose curve; as a rule, active = well fitted curve in the direction sought with a large enough effect; inconclusive = small, poorly fitted or top-dose-only effect, or another doubt; inactive = no such curve, though single readings can be large; an effect the other way counts as inactive or inconclusive. % is set by controls: 0 for no effect and ±100 for the full control effect.

SMILES | Sm TGR block | HCV inh | HCMV inh | Vaccinia Venus | FMDV antiviral | Vaccinia mCherry
COc1ccccc1CC(=O)Nc1ncc(C)s1 | 6% | 1% | 4 | · | 28% | ·
CN(Cc1ccco1)C(=O)c1cccc(S(=O)(=O)N2CCN(Cc3ccccc3)CC2)c1 | · | · | -12 | -5% | -23% | i
Cc1cc(C(=O)CSc2nnc(N)s2)c(C)n1CCc1ccc(F)cc1 | -23% | -17% | 17 | · | -4% | ·
CCOC(=O)N1CCN(C(=O)C2CCN(Cc3cccc(OCc4ccccc4)c3)CC2)CC1 | 0% | -25% | -25 | -20% | ? | i
CCN(CC)S(=O)(=O)c1cc(NC(=O)c2cc(-c3ccccn3)nc3ccccc23)ccc1C | 5% | 14µM* | 15 | · | -29% | ·
CCOC(=O)c1c(NC(=O)CCl)sc(CN(C)C)c1-c1ccccc1 | 16µM* | ? | -6 | -9% | 35µM* | -13%
Cc1nn(-c2ccccc2)c(C)c1/C=N/NC(=O)CSc1nnc(SCc2cccc3ccccc23)s1 | 1% | 14µM* | -17 | -19% | -18% | -28%
CCOc1ccc(N(C(=O)CNC(=O)c2ccco2)C(C(=O)NC2CCCC2)c2ccco2)cc1 (stereo not drawn) | -2% | 7% | -3 | -18% | -9% | -17%
COc1cccc(NS(=O)(=O)c2cc(-c3cnc(C4CC4)o3)ccc2C)c1 | 3% | · | -89* | ? | 23% | ?
COc1ccc(NC(=O)c2ccc3ccccc3c2OC)cc1 | · | -23% | 84 | -20% | 39% | ?
CCOc1ccc(-c2nnc(SCC(=O)NC3CC3)o2)cc1 | 0% | 3% | -19 | · | 47% | ·
O=C(CSc1ncc(-c2ccccc2)[nH]1)Nc1cccc(Br)c1 | 6% | · | -66* | -13% | 25% | -17%
COc1ccc(CCNC(=O)CC2C(=O)NCCN2CC(C)(C)C)cc1 (stereo not drawn) | ? | 8% | 22 | -9% | -5% | -2%
COC(=O)c1cccc(NC(=O)CSc2nc3cccnc3n2C)c1 | -1% | 14µM* | ? | ? | 16µM* | -23%
Oc1ccccc1CNc1ccc2c(c1)OCCO2 | ? | 13% | ? | -8% | 30% | ?
Cc1onc(-c2ccccc2Cl)c1C(=O)Oc1cc(N)n(S(=O)(=O)c2ccc(F)cc2)n1 | 6% | -25% | 31 | -26% | 32µM* | ?
O=c1c(O)c(-c2ccccc2)oc2cc(O)cc(O)c12 | · | -28% | 5 | -12% | 7% | -21%
OCC1OC(n2cnc3c(=S)nc[nH]c32)CC1O (stereo not drawn) | · | 11% | 31 | -12% | -9% | i
O=C(NCCc1ccccc1)c1coc(=O)c(Br)c1 | 1% | -4% | 27 | -21% | ? | -27%
Cc1ccc(NC(=O)CCC(=O)NNC(=O)c2cccs2)c(C)c1 | 0% | ? | 6 | · | 11% | ·
CC(C)[C@H](NC(=O)N1CC(=O)Nc2ccccc21)C(=O)N1CCC[C@@H]1C(=O)O | -5% | -24% | -17 | 3% | -9% | -14%
CC(C)NC(=O)Cn1c(=O)cnc2ccccc21 | -2% | 20% | -24 | -18% | -24% | i
Cc1ccc(NC(=O)c2ccccc2F)nc1 | 0% | -18% | 60 | · | -31% | ·
O=C1c2c(O)ccc(O)c2C(=O)c2c(NCCNCCO)ccc(NCCNCCO)c21 | -9% | 1.1µM* | -98* | 10µM* | ? | ?

Screening data from PubChem.
